Reference: PubChem BioAssay (EPA / NIEHS)
Records with an inconclusive call do not appear. The source made the active and inactive calls. How the source made its calls: active means hit-call score of the fitted dose curve at least 0.9, where 1 is the maximum; inconclusive means response in the unintended direction; inactive means score below 0.9.

assay: ACEA_AR_antagonist_AUC_viability: ACEA Biosciences xCELLigence Real-Time Cell Analysis on Androgen Receptor Antagonism for Viability (AID 2283776);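 further: 22Rv1 human prostate cancer cells growing on impedance electrode plates; hits lower the growth signal relative to DMSO meaning cytotoxicity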
In short: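 Impedance read-out (RT-CES): area under growth curve at 80 h post-dose, loss of signal scored vs DMSO baseline. 22Rv1 cells; 8-pt 1:4 series, top 100 uM final, ≤0.5% DMSO; biological duplicate.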

Q: For `O=NN(c1ccccc1)c1ccccc1`, which outcome is on record?
A: Its outcome is “inactive”.

Q: Which outcome does the source give for `O=S(=O)(O)C(F)(F)C(F)(F)C(F)(F)C(F)(F)C(F)(F)C(F)(F)F` here?
A: The outcome was “inactive”.

Q: For `Oc1ccc(Cl)cc1Cl`, which outcome is on record?
A: The outcome was “inactive”.

Q: Which outcome does the source give for `Sc1ccccc1` here?
A: Its outcome is “inactive”.

Q: Which outcome does the source give for `CCCN(CCC)N=O` here?
A: The outcome was “inactive”.

Q: With `CCOC(=O)C(O)(c1ccc(Cl)cc1)c1ccc(Cl)cc1` as the compound, how does the AC50 read?
A: Its AC50 is 19.6 µM (active).

Q: Which outcome does the source give for `CCSC(=O)N(CC)C1CCCCC1` here?
A: The outcome was “inactive”.

Q: Which AC50 does the source give for `CC(c1ccc(O)cc1)(c1ccc(O)cc1)c1ccc(O)cc1` here?
A: The AC50 was 14.6 µM (active).

Q: Which AC50 does the source give for `ClC1=C(Cl)[C@]2(Cl)[C@@H]3[C@@H]4C[C@@H]([C@H]5O[C@@H]45)[C@@H]3[C@@]1(Cl)C2(Cl)Cl` here?
A: The AC50 was 50 µM (active).

Q: With `Nn1cnnc1` as the compound, how does the outcome read?
A: Its outcome is “inactive”.

Q: Which AC50 does the source give for `CCCCCCCCCc1ccc(O)cc1` here?
A: The AC50 was 19.1 µM (active).

Q: Which AC50 does the source give for `c1cc2ccc3cccc4ccc(c1)c2c34` here?
A: Its AC50 is 21.4 µM (active).

Q: Which outcome does the source give for `OCC(O)CO` here?
A: The outcome was “inactive”.

Q: With `c1ccc(-c2ccccc2)cc1` as the compound, how does the outcome read?
A: The outcome was “inactive”.

Q: With `CN(C)c1nc(=O)n(C2CCCCC2)c(=O)n1C` as the compound, how does the outcome read?
A: Its outcome is “inactive”.

Q: Which AC50 does the source give for `Cc1ccccc1CO[C@@H]1C[C@@]2(C(C)C)CC[C@]1(C)O2` here?
A: The AC50 was 63.6 µM (active).

Q: With `C=CC(N)=O` as the compound, how does the outcome read?
A: Its outcome is “inactive”.

Q: For `COS(=O)(=O)OC`, which outcome is on record?
A: The outcome was “inactive”.

Q: Which AC50 does the source give for `CCC(C)c1cc([N+](=O)[O-])cc([N+](=O)[O-])c1O` (stereo unspecified) here?
A: Its AC50 is 12 µM (active).

Q: With `Cc1cc2c3c(c1)C(c1ccccc1)=N[C@@H](NC(=O)c1ccncc1)C(=O)N3CC2` as the compound, how does the AC50 read?
A: The AC50 was 50 µM (active).

Q: Which outcome does the source give for `CCCCCCCCOC(=O)c1ccccc1C(=O)OCCCCCCCC` here?
A: Its outcome is “inactive”.

Q: Which outcome does the source give for `O=C(O)C(F)(F)C(F)(F)C(F)(F)C(F)(F)C(F)(F)F` here?
A: The outcome was “inactive”.

Q: With `CCCCCCCCCC[N+](C)(C)CCCCCCCCCC` as the compound, how does the AC50 read?
A: The AC50 was 6.84 µM (active).

Q: With `O=C(O)C(F)(F)C(F)(F)C(F)(F)C(F)(F)C(F)(F)C(F)(F)C(F)(F)C(F)(F)C(F)(F)F` as the compound, how does the AC50 read?
A: Its AC50 is 67.3 µM (active).

Q: With `Clc1ccc(Cl)cc1` as the compound, how does the outcome read?
A: The outcome was “inactive”.

Q: Which AC50 does the source give for `Oc1c(Cl)c(Cl)c(Cl)c(Cl)c1Cl` here?
A: Its AC50 is 29.5 µM (active).

Q: With `Cc1cc(O)ccc1Cl` as the compound, how does the outcome read?
A: The outcome was “inactive”.

Q: With `O=C(O)C(F)(F)C(F)(F)C(F)(F)C(F)(F)C(F)(F)C(F)(F)C(F)(F)C(F)(F)F` as the compound, how does the AC50 read?
A: The AC50 was 72 µM (active).

Q: With `CCC(C)(c1ccc(O)cc1)c1ccc(O)cc1` as the compound, how does the AC50 read?
A: The AC50 was 42.4 µM (active).

Q: Which outcome does the source give for `O=C(NC(=O)c1cc(F)c(F)cc1Cl)Nc1cc(F)ccc1N1CCC(C(=O)O)CC1` here?
A: The outcome was “inactive”.

Q: With `CCOCCOC(C)=O` as the compound, how does the outcome read?
A: Its outcome is “inactive”.
